Bioassay records from PubChem BioAssay.
Compounds with a hit are over-represented: about 1.4% of the library has one in this group of screens.
ARNT TACC3 PPI: disruptors of ARNT/TACC3 protein interaction, primary screen, biochemical, AlphaScreen, single concentration | Transforming acidic coiled-coil-containing protein 3 (Homo sapiens), Q9Y6A5 | AlphaScreen His-ARNT PAS-B/GST-TACC3 binding, luminescence; TACC3 fragment carries E629A point mutation | inhibition, % at 9.99 µM | hit rate 0.66% among 390,000;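 active means mean inhibition of replicates at least 50% and at least half of replicates each reaching 50%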;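 further: 0% = complete ARNT plus TACC3 wells and 100% = ARNT alone without TACC3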
CFTR F508del cor: F508del CFTR correction, initial screen, CFBE line, single point. CFBE cells, YFP halide quenching; stimulated with forskolin plus potentiator P3; % fluorescence drop versus neutral controls. activity (quench increase), % at 7.58 µM. hit rate 0.36% among 350,000;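 active means mean added fluorescence quench of at least 8% versus neutral control, with both replicates also reaching 8%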;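 further: cells transiently co-express mutant CFTR-F508del with the halide-sensitive YFP; corrector assay measuring rescue of mutant channel to the surface after 24 h compound exposure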
C2C12 statin: suppressors of statin myotoxicity in C2C12 myotubes, primary screen, cell-based, single point, plate reader | C2C12 myotubes + simvastatin, ATP luminescence, 48 h; scaled: DMSO 0, geranylgeraniol control 100 | AID 602340, 2012 | rescue of ATP level, % at 7.49 µM | hit rate 0.78% among 330,000;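 active means mean ATP rescue above about 67%, or every replicate alone reaching that limit, limit read from the data, passing the limit was not always enough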;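 further: myotubes were challenged with 10 µM simvastatin during compound exposure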
PglD DTNB: C. jejuni PglD acetyltransferase inhibitors, primary screen, biochemical, DTNB colorimetric, single point. hit rate 0.098% among 360,000. AID 602405, 2012. purified PglD enzyme, DTNB colorimetric CoA detection. inhibition, % at 12.5 µM; in the data active means inhibition above about 16%, passing the limit was not always enough
ARNT Alpha ctr: AlphaScreen signal interference compounds, dose response, artefact control for ARNT-TACC3 interaction inhibitor project, biochemical, luminescence, cherry-pick; shares compounds with ARNT TACC3 PPI; His-ARNT PASB-GST AlphaScreen artifact counter-screen; AC50, µM (highest dose often 68 µM), inactives show top-dose activity change, negative = signal decrease; hit rate 50% among 1,200; AID 651705, 2012;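 active means every separate test run was called active for a drop in luminescence, with AC50 within twice the top valid dose, actives reach about 71 µM in these data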
An asterisk follows results filed as active; . = no result given; [ ] = remark or other dose.

SMILES	ARNT TACC3 PPI	CFTR F508del cor	C2C12 statin	PglD DTNB	ARNT Alpha ctr
COc1ccc(-c2ccc(-c3nnn(CC(=O)N4CCOCC4)n3)cc2)cc1	-5	.	-4	-2	.
O=C(N[C@@H]1CC[C@@H](CCn2cc(-c3ccccn3)nn2)O[C@H]1CO)c1cccnc1	71*	1	0	9	37µM*
N#Cc1ccc(C(=O)Nc2nnc(-c3ccco3)o2)cc1	40*	-1	.	.	-38%
COc1ccc(CN2CC3(C2)CN(Cc2ccc4c(c2)OCO4)[C@@H](CO)c2[nH]c4cc(OC)ccc4c23)cc1	.	1	.	.	.
Cc1ccc(-c2cnc3c(c2)C(=O)N([C@H](C)CO)C[C@@H](C)[C@H](CN(C)C(=O)Cc2ccccc2)O3)cc1	0	0	49	1	.
O=C(CSc1nnc(-c2ccccn2)o1)Nc1ccccc1Cl	75*	1	-9	-4	-27%
Cc1ccccc1CNc1nc(-c2ccccn2)nnc1-c1ccccc1	.	.	.	.	3.1µM*
COC(=O)c1ccc(-c2ccc(C(c3c(C)[nH][nH]c3=O)c3c(C)[nH][nH]c3=O)o2)cc1	35	-1	-3	.	.
COc1cccc(CNCc2ccccn2)c1OC	61*	.	24	-1	-5%
O=C(CN1CCCCCCC1)Nc1ccc(Cl)cc1Cl	16	-2	.	.	.
Cc1ccc(Nc2c(-c3ccccn3)nc3cccc(C)n23)cc1	56*	1	-30	4	20µM*
COc1ccc(Br)cc1CNc1ccc(O)cc1	14*	.	15	5	53µM*
c1ccc(-c2nnc(-c3ccccn3)nc2NCCc2ccccn2)cc1	.	.	.	.	1.8µM*
C[C@H]1CN([C@@H](C)CO)S(=O)(=O)c2ccc(-c3cncnc3)cc2O[C@H]1CN(C)C(=O)Cc1ccccc1	10	5	-17	-4	.
COCCNC(=O)c1cccc2c(-c3cccc(C(N)=O)c3)coc12	.	0	12	-6	.
CC1OC(CC(=O)O)CC2=C1C(=O)c1c(O)cccc1C2=O (configuration not stated)	33*	-3	.	.	-17%
CN(C)S(=O)(=O)N1CCN(S(=O)(=O)c2ccc(F)cc2)CC1	51*	.	-6	-2	0%
c1ccc(-c2nnc(-c3ccccn3)nc2NCC2CCCCC2)cc1	.	.	.	.	3.1µM*
CSc1ccccc1NC(=O)CN(C)C(=O)COc1cccc2cccnc12	67*	-1	-2	-1	69µM*
Cc1nnc(-c2ccccc2)c(=O)n1/N=C/c1c(O)ccc2ccccc12	62*	.	84*	.	64µM*
COc1ccc(C(=O)Oc2c(CN3CCOCC3)cc(Cl)c3cccnc23)cc1OC	.	1	.	.	.
CC1(C)C2(C#N)C(N)=NC3(OCCO3)C12C#N (configuration not stated)	-17	.	-2	0	.
CCCN1C[C@H](C)[C@H](OC)CN(C)C(=O)c2cc(NC(=O)c3ccno3)ccc2OC[C@H]1C	-4	-2	-3	2	.
Cc1ccc(-c2ccc3c(c2)O[C@@H](CN(C)C(=O)C2CCCCC2)[C@H](C)CN([C@@H](C)CO)S3(=O)=O)cc1	.	-2	-55	.	.
Oc1c(CN2CCCCC2)cc(Br)c2cccnc12	64*	.	20	-4	5.6µM*
SMILES	ARNT TACC3 PPI	CFTR F508del cor	C2C12 statin	PglD DTNB	ARNT Alpha ctr
CCCNC(=O)N1CC2(CN(Cc3ccc(F)cc3)C2)c2c([nH]c3cc(OC)ccc23)[C@@H]1CO	.	3	.	.	.
COc1ccc(NC(=O)Nc2cccc3c2O[C@@H](CN(C)Cc2ccc(C(=O)Nc4ccccc4N)cc2)[C@H](C)CN([C@@H](C)CO)C3=O)cc1	.	1	.	.	.
COC(=O)C(CC#Cc1ccc2c(c1)[C@]1(C(=O)N2)[C@H](c2ccccc2OCCO)N2[C@H](c3ccccc3)[C@H](c3ccccc3)OC(=O)[C@H]2[C@@H]1C(=O)N1CCN(c2ncccn2)CC1)C(=O)OC	15	-4	.	-3	.
O=C(CN1CC(=O)Oc2ccccc21)OCC(=O)c1ccccc1	54*	.	45	0	8.3µM*
CCCNC(=O)Nc1ccc2c(c1)C(=O)N(C)[C@H]1CC[C@H](CC(=O)Nc3ccccc3C)O[C@@H]1CO2	-3	-3	-3	1	.
Cc1cc(=O)n(-c2ccccc2Cl)[nH]1	-2	2	.	.	.
O=C(CSc1cccc2cccnc12)N/N=C/c1ccncc1	62*	-3	.	.	-16%
C/C=C/c1ccc([C@H]2[C@@H](CO)N(Cc3ccccn3)[C@@H]2CNC(C)=O)cc1	30*	1	-4	-1	-11%[42 µM]
O=C(CN1C(=O)C2CCCCC2C1=O)Nc1nc(-c2ccccn2)cs1 (configuration not stated)	75*	.	10	3	52µM*
